Dicer inh = blocks human Dicer maturation of pre-miR-21; actives 6% (n = 47,000); AID 1347074; Q9UPY3; cat-ELCCA pre-miR-21 Dicer processing, chemiluminescence; stronger effect = higher value; z-score at 25 µM; in the data active = z-score above about 3, passing the limit was not always enough;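 also: plate controls were vehicle for no effect and no enzyme for full effect; higher signal means more uncleaved substrate so more Dicer inhibition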
Numbers without * were called inactive. Only a selection was taken, and hits are over-represented in it overall.

`S=c1[nH]c2cc(Cl)cc(Cl)c2o1` gave Dicer inh -0.92.
Screening O=C1c2cccc3c(N4CCOCC4)ccc(c23)C(=O)N1c1ccccc1 returned Dicer inh 0.14.
For O=C1CC(c2ccco2)CC2=C1C(c1cccs1)N(C(=O)c1ccccc1)c1ccccc1N2 (centres undefined) the results were Dicer inh 0.74.
Screening Cn1c(-c2ccc(F)cc2)cnc1NCc1cccc(Cl)c1 returned Dicer inh 2.84.
O=S(=O)(Nc1ccc2oc(-c3ccccc3F)nc2c1)c1ccccc1 was read as Dicer inh -0.51.
For C=CCN1C(=O)C(=O)c2ccccc21 the results were Dicer inh 0.65.
For CC(C)c1ccc(Nc2c(Nc3ccc(C(C)C)cc3)c(=O)c2=O)cc1 the results were Dicer inh -0.03.
`Cn1cccc1C(=O)N/N=C(\N)CN1CCCCC1` gave Dicer inh -1.03.
CC(C)(C)c1ccc(Oc2c(C(F)(F)F)oc3c(CN4CCOCC4)c(O)ccc3c2=O)cc1 was read as Dicer inh -0.31.
Clc1ccc(Cn2c(-c3cncs3)nc3ccccc32)cc1 was read as Dicer inh 1.29.
Cc1cc(=O)[nH]c(NCc2ccccc2)n1 was read as Dicer inh -0.6.
For Cn1c(/C=C/c2cccc3ccccc23)c([N+](=O)[O-])c(=O)n(C)c1=O the results were Dicer inh 2.45.
COC(=O)c1sc(N2C(=O)C(O)=C(C(=O)c3cccs3)C2c2ccc(Cl)cc2)nc1C (centres undefined) was read as Dicer inh 3.8*.
`COc1ccc(Br)cc1C1Nc2ccccc2-c2nnc(SC)nc2O1` (centres undefined) gave Dicer inh 0.68.
For O=C(CC1Sc2ccccc2NC1=O)Nc1ccccc1Cl (centres undefined) the results were Dicer inh 2.05.
Cc1cc(C)nc(NC(=O)C(C)(C)Oc2ccc(Cl)cc2)n1 was read as Dicer inh 1.72.
For O=[N+]([O-])c1c(N2CCOCC2)ccc2nsnc12 the results were Dicer inh -0.77.
CC(O)(CNCc1ccc(Cl)cc1)CSc1ccc(Cl)cc1 (centres undefined) was read as Dicer inh 0.16.
Cc1ccc(C(=O)N2CCN(CC(=O)Nc3cc(-c4ccccc4)sc3C(N)=O)CC2)cc1 was read as Dicer inh 0.24.
Screening COCCOC(=O)C1=C(C)NC2=C(C(=O)CC(C)(C)C2)C1c1ccc(OC)c(Br)c1 (centres undefined) returned Dicer inh 1.33.
`O=C(Nc1cccc(Cl)c1)N1CCc2ccccc2C1` gave Dicer inh 5.96*.
Cc1cccc(-c2nc(N)nc(N)n2)c1 was read as Dicer inh -0.46.
For CC(=O)Oc1ccc2c(=O)c(Oc3ccc(Cl)cc3)c(C(F)(F)F)oc2c1 the results were Dicer inh -0.22.
COc1cccc(-c2nc(-c3ccccc3)no2)c1 was read as Dicer inh 3.25.
O=C(Nc1ccc2c(c1)OCO2)c1cnn2c(C(F)(F)F)cc(-c3ccco3)nc12 was read as Dicer inh -0.3.
For CCN(CC)c1ccc(CNc2nc3ccccc3n2C(C)C)cc1 the results were Dicer inh 0.35.
CCN(CC)CCN1C(=O)C(=O)c2ccccc21 was read as Dicer inh -0.56.
Screening CCCCSc1nnc2c(n1)OC(C)=Nc1ccc(Br)cc1-2 returned Dicer inh 1.26.
Screening Fc1ccc(Nc2nc(-c3ccncc3)cs2)cc1 returned Dicer inh 2.19.
`O=C(O)c1ccc(Nc2nc(-c3cccnc3)cs2)cc1` gave Dicer inh 6.61*.
For Oc1ccccc1/C=C/c1nc(-c2ccccc2O)n(-c2ccccc2)n1 the results were Dicer inh 10.5*.
`c1ccc(-c2nc(NC3CCCCC3)c3ccccc3n2)cc1` gave Dicer inh 0.99.
`COc1ccc(C2=Nc3ccccc3SC(c3ccccc3)C2)c(O)c1` (centres undefined) gave Dicer inh -3.22.
Screening COc1cc(/C=C/c2nc(=O)c3ccccc3o2)ccc1O returned Dicer inh 1.25.
O=C(N=S1CCN(c2sccc2[N+](=O)[O-])CC1)Nc1ccc(Cl)cc1Cl was read as Dicer inh -0.17.
For Cc1c(C)c(C)c(S(=O)(=O)Nc2ccccc2N)c(C)c1C the results were Dicer inh 13.1*.
For CCCNS(=O)(=O)c1ccc(C)c(-c2nnc3c4ccccc4c(C)nn23)c1 the results were Dicer inh 4.32*.
For Cc1nnc(N2C(=O)C(=O)/C(=C(/O)c3ccccc3)C2c2ccccc2)s1 (centres undefined) the results were Dicer inh 1.52.
CCOC(=O)C1=Nn2c(nnc2-c2ccccc2)SC1 was read as Dicer inh -0.48.
`COC(=O)C1=C(C)NC2=C(C(=O)CCC2)C1c1ccc(Br)cc1` (centres undefined) gave Dicer inh -0.9.
O=C1SC(Nc2ccccc2F)C(=O)N1c1ccccc1 (centres undefined) was read as Dicer inh 3.38*.
`CCOC(=O)C(C(=O)OCC)c1ccc2cccc(O)c2n1` gave Dicer inh -0.59.
For Cn1ccnc1SCC(=O)c1ccc(F)c(F)c1 the results were Dicer inh 0.37.
CCCCSc1nnc2c(n1)OC(CC)=Nc1ccccc1-2 was read as Dicer inh -0.65.
For COc1nc(-c2ccc(C)cc2)ccc1-c1noc(-c2cccnc2)n1 the results were Dicer inh 3.55*.
`CCSCCOC(=O)C1=C(C)NC2=C(C(=O)CC(c3cccs3)C2)C1c1ccc2c(c1)OCO2` (centres undefined) gave Dicer inh 0.75.
Screening Cn1c2c(c(=O)[nH]c1=O)C(c1ccc(Cl)cc1)C1=C(N2)c2ccccc2C1=O (centres undefined) returned Dicer inh 2.73.
Screening O=C1CC(c2ccc(Cl)cc2)CC2=C1C(c1cccnc1)n1c(nc3ccccc31)N2 (centres undefined) returned Dicer inh -0.56.
Screening Cc1ccc(C)c(-c2csc(Nc3ccc(S(N)(=O)=O)cc3)n2)c1 returned Dicer inh 5.14*.
`S=C(NNC(=S)NC1CC2CCC1C2)NC1CC2CCC1C2` (centres undefined) gave Dicer inh 1.91.
For CCC(C)NC(=O)c1c(OC)ccc([N+](=O)[O-])c1OC (centres undefined) the results were Dicer inh -0.14.
Screening CCOC(=O)c1cnc2c(c(C)nn2C)c1N1CCC(C(=O)OCC)CC1 returned Dicer inh 0.07.
`O=C1CCCC2=C1C(c1ccc(Cl)cc1)c1c([nH]n(-c3ccccc3)c1=O)N2` (centres undefined) gave Dicer inh -1.56.
`O=C1C2C(c3ccc(Cl)cc3)OC3(C(=O)c4ccccc4C3=O)C2C(=O)N1c1ccc(F)cc1F` (centres undefined) gave Dicer inh 6.12*.
For COc1ccc(-n2c(/C=C/N(C)C)c([N+](=O)[O-])c3ccc(O)c(CN(C)C)c32)cc1 the results were Dicer inh 3.52*.
`O=[N+]([O-])c1cccnc1Sc1ccccn1` gave Dicer inh -1.77.

Screening data: PubChem, Center for Chemical Genomics, University of Michigan
